This is a sample that favours compounds with a hit; in the whole collection about 1.3% have one here.
LANA-H2A inh – blockers of LANA interaction with H2A/H2B – biochemical, FP readout, HTS, primary screen. 0.6% of 320,000 active. AID 2629, 2010. inhibition, % (concentration not given with the values). cell-free LANA-H2A/H2B peptide, fluorescence polarization; in the data active means inhibition mostly above about 10%, no sharp cut-off; inactive means mostly below about 6.7%
C-LANA FP – inhibitors of KSHV C-LANA binding to DNA, primary screen, biochemical, fluorescence polarization, FAM-LBS DNA, MBP-C-LANA, single point | Kaposi's sarcoma herpesvirus LANA C-terminal domain (residues 932-1162) DNA binding | 0.078% of 340,000 active | inhibition, % at 9 µM | AID 504423, 2011;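 active means highest replicate inhibition at or above 60% at 9 µM, even if other replicates fall short; inactive means all replicates below 60% inhibition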;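 further: 0% = neutral control wells and 100% = 4 µM acridine orange control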
RTF Ca sens inh – cardiac RTF calcium sensitivity inhibitors, primary screen, biochemical, IANBD-TnC fluorescence, EC70 calcium; inhibition, % at 7.15 µM; IANBD-labeled cardiac RTF, Ca2+ fluorescence; 0.12% of 340,000 active; Troponin I, cardiac muscle (Homo sapiens) + Troponin T, cardiac muscle (Homo sapiens) + …;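 active means inhibition above the mean inhibition of all tested compounds plus 3 SD, cut at about 17% in these data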;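 further: assay run at fixed EC70 calcium of 1.6 mM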
cardiac RTF act – cardiac RTF calcium sensitivity activators, primary screen, biochemical, IANBD-TnC fluorescence, EC20 calcium; 0.24% of 340,000 active; IANBD-labeled TnC RTF fluorescence at EC20 calcium; 0% EC20 calcium, 100% full calcium; activation, % at 7.2 µM; Troponin I, cardiac muscle (Homo sapiens) + Troponin T, cardiac muscle (Homo sapiens) + …;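 active means activation above the mean over all tested compounds plus 3 SD, cut at about 30% in these data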;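 further: rise in fluorescence read as greater calcium sensitivity of cardiac thin filaments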
Keap1 Nrf2 FP – Keap1-Nrf2 protein-protein interaction inhibitors, primary screen, biochemical, fluorescence polarization, single point. 0.15% of 340,000 active. Kelch-like ECH-associated protein 1 (Homo sapiens), Q14145. inhibition, % at 9.4 µM. Keap1 Kelch-Nrf2 peptide fluorescence polarization, 1536-well; in the data active means inhibition above about 12%; inconclusive means no clear call, values can overlap the other calls; inactive means below about 7.3%;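 further: human Keap1 Kelch domain with fluorescein labeled Nrf2 9mer peptide probe; 0% = neutral control wells and 100% = peptide positive control; higher means more block of Keap1 binding to Nrf2 peptide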
E coli Lon inh – inhibitors of E. coli Lon protease, primary screen, biochemical, fluorescence polarization; 0.42% of 360,000 active; inhibition, % at 7.94 µM; purified E. coli Lon protease; AID 602123, 2011; P0A9M0; in the data active means inhibition above about 13%, passing the limit was not always enough;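 further: 0% = enzyme with probe and DMSO and 100% = no enzyme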
Target sequence (P0A9M0 whole entry, looked up): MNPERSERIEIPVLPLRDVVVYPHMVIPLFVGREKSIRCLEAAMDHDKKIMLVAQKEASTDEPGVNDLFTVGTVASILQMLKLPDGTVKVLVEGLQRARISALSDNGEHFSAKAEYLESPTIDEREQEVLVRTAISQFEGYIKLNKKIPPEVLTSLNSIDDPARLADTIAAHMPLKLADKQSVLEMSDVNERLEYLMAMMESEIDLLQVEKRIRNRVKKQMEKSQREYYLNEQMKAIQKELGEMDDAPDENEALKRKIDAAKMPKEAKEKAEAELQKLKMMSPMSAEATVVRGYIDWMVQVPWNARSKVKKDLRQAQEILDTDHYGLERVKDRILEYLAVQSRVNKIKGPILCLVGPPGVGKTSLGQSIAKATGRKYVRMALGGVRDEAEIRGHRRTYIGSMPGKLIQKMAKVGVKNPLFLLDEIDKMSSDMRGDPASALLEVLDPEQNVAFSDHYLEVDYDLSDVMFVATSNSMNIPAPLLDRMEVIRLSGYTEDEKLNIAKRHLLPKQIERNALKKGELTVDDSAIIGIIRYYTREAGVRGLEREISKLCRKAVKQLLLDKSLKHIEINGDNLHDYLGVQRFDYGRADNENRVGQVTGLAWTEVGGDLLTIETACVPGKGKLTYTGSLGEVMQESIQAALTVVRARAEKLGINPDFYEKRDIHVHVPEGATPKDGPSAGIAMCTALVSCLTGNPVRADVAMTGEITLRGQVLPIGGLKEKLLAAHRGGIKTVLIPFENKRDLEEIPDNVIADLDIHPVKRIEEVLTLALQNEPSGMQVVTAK
eLon confirm – E. coli Lon protease inhibitor retest, confirmation, biochemical, fluorescence polarization | shares compounds with E coli Lon inh | purified E. coli Lon | inhibition, % at 7.94 µM | 31% of 1,400 active | AID 602230, 2012; in the data active means inhibition above about 16%;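 further: 0% = enzyme with probe and DMSO and 100% = no enzyme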
An asterisk follows results filed as active; i = inactive; ? = inconclusive; · = no result given.

SMILES	LANA-H2A inh	C-LANA FP	RTF Ca sens inh	cardiac RTF act	Keap1 Nrf2 FP	E coli Lon inh	eLon confirm
CN(Cc1ccccc1)C(=O)CN1C(=O)c2ccc([N+](=O)[O-])cc2C1=O	0	-1	-6	-9	0	19*	-1
CCOC(=O)c1ccc(S(=O)(=O)NNc2ccc(C(F)(F)F)cn2)cc1	3	1	2	1	4	-12	·
CNC(=S)N1N=C(c2ccc(Br)cc2)CC1c1ccc(Br)cc1 (stereo unspecified)	-3	2	3	4	-7	-4	·
CC(=O)c1c(C)[nH]c(C(=O)OCC(=O)N(Cc2ccccc2)C(C)(C)C)c1C	·	-2	-8	3	-3	71*	-63
O=C(CC(=O)c1ccccn1)c1ccccc1	·	0	2	-8	3	-2	·
N#CC(C#N)=C1C=CC=CN1/C(=C\c1ccccc1)C(=O)c1cccs1	3	10	-17	12	3	25*	9
Oc1ccc(/C=N/NC(=S)Nc2cccnc2)c(O)c1O	·	12	-4	3	-4	24*	27*
COC(=O)Cn1cnc2c(oc3ccccc32)c1=O	0	0	-8	-5	2	22*	-2
CCN(C(=O)COC(=O)CC(C)c1ccccc1)c1c(N)n(Cc2ccccc2)c(=O)[nH]c1=O (stereo unspecified)	-7	-1	3	-7	-4	5	·
CC(OC(=O)Cn1cnc2c1c(=O)n(C)c(=O)n2C)C(=O)Nc1ccc(Cl)cc1 (stereo unspecified)	-9	0	1	-1	-5	27*	-2
CC12CCCCN1CCCc1c2[nH]c2ccccc12 (stereo unspecified)	-9	4	-32	1	1	22*	-2
NNC(=O)c1csc(Cc2c(Cl)sc3ccc(Cl)cc23)n1	-3	-2	0	8	-3	-2	·
Cc1ccc(NC(=O)COC(=O)c2ccc3c(c2)OCCO3)cc1	-1	0	-4	2	-5	-6	·
CCCCCCN1C[C@@H](n2cc(-c3ccc(F)cc3)nn2)[C@H](O)C[C@@H]1c1ccccc1	·	·	·	·	·	-3	·
COc1ccc(N(CC(=O)Nc2ccc(S(=O)(=O)N3CCOCC3)cc2)S(C)(=O)=O)cc1OC	·	·	·	·	·	16*	6
CC(=O)O[C@@H]1[C@H](OC(=O)CC(C)C)c2c(ccc3ccc(=O)oc23)OC1(C)C	0	1	3	10	3	113*	-6
Nc1ccc2nc3c(=O)n(CCc4ccccc4)c(=O)[nH]c3nc2c1	6	·	·	·	·	191*	132*
O=C(NCc1ccccc1)C1=C[C@@H](c2coc3ccccc3c2=O)C[C@@H](OCc2ccc(CO)cc2)O1	1	-1	-7	2	-1	-8	·
COc1ccc(NC(C)=O)cc1NC(=O)CSc1nnc(-c2ccncc2)n1C	-1	-1	2	0	-6	8	·
Nc1cccc2c(O)cc(S(=O)(=O)O)cc12	·	117*	15	-12	?	65*	12
O=C1N=c2ccccc2=C1c1sc(=O)[nH]c1O	2	·	·	·	·	-8	·
COc1ccc2c(c1O)Cc1ccccc1C2=O	-12	-1	8	10	0	34*	22*
COc1cccc(/C=C/C(=O)c2ccc3c(c2)OCCO3)c1OC	0	0	0	-4	2	20*	9
Cn1c(=O)c(NC2CCCCC2)c2c3c(cccc31)C(=O)c1ccccc1-2	·	64	i	369*	53*	118*	-99
CC(C)N1C(=O)S/C(=C\c2ccc(-c3ccc(Cl)c(C(=O)O)c3)o2)C1=O	0	1	5	1	-4	-6	·
SMILES	LANA-H2A inh	C-LANA FP	RTF Ca sens inh	cardiac RTF act	Keap1 Nrf2 FP	E coli Lon inh	eLon confirm
COc1cccc(OC)c1C(=O)NNC(=O)c1cccc(COc2ccc3c(c2)CCC3)c1	-4	1	-4	12	-1	15*	-1
Cc1cc2cc(CNC(=O)c3ccc(C)c([N+](=O)[O-])c3)ccc2[nH]1	-1	2	-10	0	1	22*	6
O=C(OCC(=O)N1CCCC1)c1cc(Br)ccc1Cl	4	-1	-5	1	1	1	·
Cc1cccn2c(=O)c(C=C(C#N)C#N)c(N3CCN(C)CC3)nc12	0	0	5	-1	2	17*	13
COc1cc(-c2nc(CN(C)C(C)c3ccncn3)c(C)o2)ccc1F (stereo unspecified)	6	-1	-9	12	-8	1	·
CC(C)CC(NC(N)=O)C(=O)NCc1ccccc1Cl (stereo unspecified)	1	-2	-3	5	0	0	·
O=C(NCCC1CCCCN1S(=O)(=O)c1ccc(Cl)cc1)C(=O)NCc1cccnc1 (stereo unspecified)	-3	0	0	-3	1	-1	·
CCCCC1=CC2=C(c3ccco3)C(=O)C(C)(OC(=O)c3ccc(OC)cc3)C(=O)C2=CN1CCOC (stereo unspecified)	-2	2	-8	3	-1	48*	12
CN1CCN(CC(C)(C)NS(=O)(=O)c2ccc(Cl)cc2)CC1	11	1	-11	8	-3	-4	·
CC(C)(CN1CCc2ccccc2C1)NS(=O)(=O)c1ccc(Cl)cc1	25*	1	-19	18	0	17*	13
O=C1NC(=O)C(c2cccs2)(c2cccs2)N1	6	-1	3	-6	0	7	·
O=C(CCN1C(=O)C2C3C=CC(C3)C2C1=O)NC1CCCCC1 (stereo unspecified)	1	0	2	2	-1	20*	6
O=C(Oc1ccc[nH]c1=O)c1ccc(F)cc1	·	·	·	·	·	-3	·
CCOC(=O)CSc1nc(N2CCOCC2)c2c(c1C#N)CC(C)(C)OC2	5	-5	-9	3	-2	-5	·
Cc1cccc(-c2cccc(NC(=O)C3CCCN(C(=O)c4csc(C)n4)C3)c2)c1 (stereo unspecified)	-10	-1	-7	0	-1	79*	6
Cc1nc(Nc2ccc(Cl)cc2)c(C#N)c(=O)[nH]1	1	-1	-6	1	-3	19*	0
CN(CCC#N)C(=O)COC(=O)c1ccccc1OCc1ccccc1Cl	-3	-1	-3	4	-2	-6	·

Compound activity from PubChem.
